According to PubChem BioAssay (Tox21):
Results filed as inconclusive are left out. Active and inactive are the calls of the source. Unless noted, calls follow the shape of the dose curve; as a rule, active = well fitted curve in the direction sought with a large enough effect in the repeat runs; inconclusive = weak or mixed curves; inactive = no such curve, though single readings can be large; an effect the other way counts as inactive or inconclusive.

Experiments:
[1] = qHTS assay for small molecule agonists of the p53 signaling pathway (AID 651631; calls by dose curve; also: nearly all actives have a fitted effect of over 15% in size)
Outline: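 Testing took place in human colorectal HCT-116 cells with stable p53RE-driven beta-lactamase. After 16 h of compound exposure at 37 °C, a FRET substrate was added and fluorescence recorded 2 h later.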

[2] = qHTS assay for small molecules that induce genotoxicity in human embryonic kidney cells expressing luciferase-tagged ATAD5 (AID 651632); also: nearly all actives have a fitted effect of over 15% in size
Outline: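 Genotoxicity read-out via ATAD5-luciferase: HEK293T cells, 16 hr compound incubation at 37C, Amplite detection.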

[3] = qHTS assay for small molecule agonists of the p53 signaling pathway - cell viability (AID 651633; calls by dose curve; also: series mostly up to about 83 µM; nearly all actives have a fitted effect of over 30% in size)
Outline: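 p53RE-bla cells, seeded at 4,000 per well and rested 5 h at 37 C/5% CO2, received compounds in DMSO for 16 h at 37 C. CellTiter-Glo was then added, and luminescence was read after 30 min at room temperature to gauge cytotoxicity.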

[4] = qHTS assay for small molecules that induce genotoxicity in human embryonic kidney cells expressing luciferase-tagged ATAD5 - cell viability (AID 651634; calls by dose curve; also: nearly all actives have a fitted effect of over 25% in size)
Outline: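 Live-cell protease activity (CellTiter-Fluor, fluorescence) indicates viability. HEK293T cells with luciferase-tagged ATAD5; 15.5 hr compound treatment at 37C.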

[5] = qHTS assay for small molecule disruptors of the mitochondrial membrane potential - cell viability (AID 720634; calls by dose curve;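 also: human HepG2 liver cancer cells; series mostly up to about 83 µM; nearly all actives have a fitted effect of over 20% in size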)
Outline: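 Human hepatoma HepG2 cells were treated for 1 hr with test chemicals, then given m-MPI dye and CellTiter-Glo. Cell viability reflects luminescence proportional to cellular ATP.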

[6] = qHTS assay for small molecule disruptors of the mitochondrial membrane potential (AID 720635)
Outline: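 HepG2 cells (2,000/well) attached overnight at 37C, then took compound for 1 hr at 37C, 5% CO2. Mito-MPS dye was added for 30 min; fluorescence was read at 490/535 nm (monomers) and 540/590 nm (aggregates).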

[7] = qHTS assay to test for compound auto fluorescence at 590 nm (red) in HepG2 cells (AID 720674)
Outline: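 Intrinsic compound fluorescence in the red window (Ex/Em 540/590 nm) is measured in attached HepG2 cells exposed for 1 hr, DMSO vehicle as baseline, benchmarked to Rose Bengal sodium.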

[8] = qHTS assay to test for compound auto fluorescence at 535 nm (green) in HepG2 cells (AID 720675)
[9] = qHTS assay to test for compound auto fluorescence at 460 nm (blue) in HEK293 cells (AID 720678)
Outline: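 Cells were seeded and left to adhere for 4-5 hr at 37C. Compounds were then pin-transferred. After an overnight incubation at 37C under 5% CO2, intrinsic fluorescence at 405/460 nm was measured and referenced to triamterene.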

[10] = qHTS assay to test for compound auto fluorescence at 590 nm (red) in HEK293 cells (AID 720679)
Outline: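 Each well held 2,000 HEK293 cells in medium containing 10% dialyzed FBS. Following 4-5 hr attachment at 37C, 23 nL test compound or DMSO was added; plates sat overnight, and red fluorescence (540/590nm) was recorded.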

[11] = qHTS assay to test for compound auto fluorescence at 460 nm (blue) in HEK293 cell free culture (AID 720681)
Outline: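 Test compounds were pinned into cell-free culture medium (DMEM with 10% FBS) and fluorescence was read directly at Ex/Em 405/460 nm. Signals were expressed as fluorescence equivalents of triamterene, with DMSO vehicle as control.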

[12] = qHTS assay to test for compound auto fluorescence at 535 nm (green) in HEK293 cell free culture (AID 720682)
Outline: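 DMEM + 10% FBS, cell-free; cpd or DMSO pinned in; Ex485/Em535 read; output as fluorescein-equivalent signal.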

[13] = qHTS assay to test for compound auto fluorescence at 590 nm (red) in HEK293 cell free culture (AID 720683)
Outline: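 Tox21 10K library compounds were pinned into cell-free DMEM with 10% FBS and fluorescence was read at excitation 540 nm. Activity is expressed as Rose Bengal sodium equivalency.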

[14] = qHTS assay to test for compound auto fluorescence at 590 nm (red) in HepG2 cell free culture (AID 720684)
Outline: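 Measured in medium alone (MEM containing 10% FBS) following pintool addition of compound; emission at 590 nm with 540 nm excitation, referenced to Rose Bengal sodium.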

[15] = qHTS assay to test for compound auto fluorescence at 460 nm (blue) in HepG2 cell free culture (AID 720685)
Outline: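 Compound (23 nL) or DMSO pinned into cell-free MEM with 10% FBS; blue fluorescence read at 405/460 nm excitation/emission, expressed as auto-fluorescence equivalency to triamterene.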

[16] = qHTS assay to test for compound auto fluorescence at 535 nm (green) in HepG2 cell free culture (AID 720686)
[17] = qHTS assay to test for compound auto fluorescence at 460 nm (blue) in HepG2 cells (AID 720687)
Outline: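 Cells (2,000/well in MEM with 10% FBS) attached overnight at 37 C, then were exposed to compound or DMSO for 1 hr at 37 C, 5% CO2. Fluorescence read at Ex/Em 405/460 nm, expressed as triamterene-equivalent signal.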

[18] = molecular target: Glucocorticoid receptor (Homo sapiens) (UniProt P04150); test: qHTS assay to identify small molecule agonists of the glucocorticoid receptor (GR) signaling pathway (AID 720691; active = well fitted activation curve with a large enough effect in the signal ratio in the repeat runs, not every such curve was filed as active; the % refers to the signal ratio)
Sequence of Glucocorticoid receptor (Homo sapiens) (P04150 whole entry, looked up): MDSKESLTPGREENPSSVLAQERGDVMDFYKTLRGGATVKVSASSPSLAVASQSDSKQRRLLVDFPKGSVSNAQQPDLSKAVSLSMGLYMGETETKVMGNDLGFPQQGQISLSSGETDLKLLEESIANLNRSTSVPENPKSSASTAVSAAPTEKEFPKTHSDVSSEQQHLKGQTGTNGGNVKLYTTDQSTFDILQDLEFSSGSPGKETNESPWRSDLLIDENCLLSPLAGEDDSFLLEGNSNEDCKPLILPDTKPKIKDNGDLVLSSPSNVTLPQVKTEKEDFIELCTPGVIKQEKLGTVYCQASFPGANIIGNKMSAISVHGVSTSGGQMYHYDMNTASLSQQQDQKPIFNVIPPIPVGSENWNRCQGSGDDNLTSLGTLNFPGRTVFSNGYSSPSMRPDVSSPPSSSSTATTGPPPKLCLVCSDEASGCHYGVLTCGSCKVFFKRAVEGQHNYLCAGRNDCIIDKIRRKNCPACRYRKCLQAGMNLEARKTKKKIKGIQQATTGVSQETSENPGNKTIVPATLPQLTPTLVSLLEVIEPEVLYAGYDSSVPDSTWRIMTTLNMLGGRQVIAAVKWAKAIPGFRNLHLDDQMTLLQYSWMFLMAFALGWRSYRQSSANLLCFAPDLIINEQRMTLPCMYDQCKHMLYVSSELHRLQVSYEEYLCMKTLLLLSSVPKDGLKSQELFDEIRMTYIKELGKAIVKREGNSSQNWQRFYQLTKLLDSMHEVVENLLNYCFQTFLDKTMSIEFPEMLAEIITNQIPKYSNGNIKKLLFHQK
Outline: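 Beta-lactamase reporter activity, read as fluorescence intensity, was measured in GR-bla HeLa cells exposed to compounds for 18 h at 37 C and then loaded with LiveBLAzer B/G FRET substrate for 2 h at room temperature.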

[19] = molecular target: Glucocorticoid receptor (Homo sapiens) (UniProt P04150); test: qHTS assay to identify small molecule antagonists of the glucocorticoid receptor (GR) signaling pathway (AID 720692; active = well fitted inhibition curve with a large enough effect in the signal ratio in the repeat runs, not every such curve was filed as active; the % refers to the signal ratio)
Outline: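 Fluorescence from cleaved LiveBLAzer B/G FRET substrate reports GRE-driven beta-lactamase in HeLa cells; compounds are tested against 5 nM dexamethasone (final) over 18 h at 37 C, substrate incubation 2 h at room temperature.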

[20] = qHTS assay to test for compound auto fluorescence at 535 nm (green) in HEK293 cells (AID 720680)

Measured: Potency

Cc1cccc([N+](=O)[O-])c1C(=O)O
not listed: [20]
inactive: all other assays above

CNC1(C)C2CCC(C2)C1(C)C (stereo not drawn)
inactive: all assays above

Nc1cc(S(=O)(=O)O)cc2cc(S(=O)(=O)O)cc(O)c12
not listed: [9] | [11]
inactive: all other assays above

CCOC(=O)C(C)C(C)=O (stereo not drawn)
not listed: [19]
inactive: all other assays above

CC(C)(C)NCC(O)c1cc(O)cc(O)c1 (stereo not drawn)
not listed: [11] | [18] | [19]
inactive: all other assays above

COc1cc(C(=S)N2CCOCC2)ccc1O
not listed: [6] | [13]
inactive: all other assays above

CC(=O)OCC1=C(C(=O)O)N2C(=O)[C@@H](NC(=O)Cc3cccs3)[C@H]2SC1
not listed: [11] | [13]
inactive: all other assays above

O=C(O)c1cn(-c2ccc(F)cc2)c2cc(N3CCNCC3)c(F)cc2c1=O
not listed: [6]
inactive: all other assays above

CCn1cc(C(=O)O)c(=O)c2cc(F)c(N3CCNC(C)C3)c(F)c21 (stereo not drawn)
not listed: [11]
inactive: all other assays above

OCCN1CCNCC1
not listed: [7] | [13]
inactive: all other assays above

Cc1cccc2n[nH]nc12
not listed: [7] | [13] | [18] | [19]
inactive: all other assays above

O=C(O)c1cc(Cl)cc(Cl)c1
not listed: [7] | [19] | [20]
inactive: all other assays above

CC(C)(O)CCC(C)(C)O
inactive: all assays above
